Compounds with a hit are over-represented: about 2.9% of the library has one in this group of screens.
DAGLB inhibitor: blocks human DAGLB lipase activity; Q8NCG7; HEK293T DAGLB membrane lysate, EnzChek fluorogenic substrate; inhibition, % at 5.17 µM; actives 0.059% (n = 340,000); in the data active means inhibition above about 34%;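 further: 0% = enzyme with vehicle and 100% = wells lacking enzyme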
sPLA2-III inh: Blocks human group III sPLA2 activity; actives 0.56% (n = 370,000); Q9NZ20; inhibition, % at 12.2 µM; QFRET BODIPY PC-A2 liposome hydrolysis, fluorescence; AID 743126;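 active means inhibition above mean plus 3 SD of compounds lying within the high and low control bounds, cut at about 19% in these data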;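 further: 0% = median of test compound wells and 100% = no enzyme DMSO wells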
Target sequence (Q9NZ20 whole entry, looked up): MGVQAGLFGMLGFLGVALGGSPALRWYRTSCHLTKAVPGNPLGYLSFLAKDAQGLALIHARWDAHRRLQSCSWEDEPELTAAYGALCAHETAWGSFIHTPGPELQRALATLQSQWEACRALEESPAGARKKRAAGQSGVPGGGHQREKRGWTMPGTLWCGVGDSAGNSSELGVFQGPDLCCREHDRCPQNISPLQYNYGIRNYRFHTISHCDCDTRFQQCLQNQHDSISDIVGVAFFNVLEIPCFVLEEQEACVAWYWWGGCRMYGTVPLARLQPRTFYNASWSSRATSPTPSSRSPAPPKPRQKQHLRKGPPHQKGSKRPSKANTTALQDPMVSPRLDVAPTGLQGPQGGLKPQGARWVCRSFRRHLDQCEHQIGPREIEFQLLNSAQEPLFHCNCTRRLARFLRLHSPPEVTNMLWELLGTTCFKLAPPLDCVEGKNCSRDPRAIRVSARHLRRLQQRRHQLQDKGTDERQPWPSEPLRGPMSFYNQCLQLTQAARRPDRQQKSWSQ
Cardio protect: myocardial damage modulation in H9c2 cells. H9c2 cardiomyocytes, H2O2 injury protection, ATPLite, 2 h. protection from H2O2 cell death, % at 20 µM. actives 0.63% (n = 360,000);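 active means compounds giving at least 50% protection of heart cells from peroxide-induced death in the single-dose screen, raw or plate-pattern-corrected value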;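 further: 0% = DMSO wells with peroxide and 100% = DMSO wells without peroxide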
Myeloid diff MLP: compounds promoting myeloid differentiation; ER-HoxA9 myeloid progenitors, lysozyme-GFP differentiation, flow cytometry; calls only at 10 µM; actives 1% (n = 360,000); AID 624256;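 active means normalized GFP-positive differentiation at or above the plate's own cutoff, the solvent-only control mean plus 3 SD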;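 further: cells exposed to compound for four days before flow analysis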
Rtt109 HAT inh: blocks Candida albicans Rtt109/Vps75 acetyltransferase activity; Q5AAJ8; purified Rtt109/Vps75, ThioGlo CoA-SH fluorescence, 4 h; inhibition, % at 34.9 µM; actives 0.16% (n = 330,000); AID 540336;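 active means inhibition of at least 50% in every replicate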
ABHD5 PLIN5 PPI: inhibitors of human ABHD5-perilipin-5 interaction. inhibition, % at 4 µM. actives 0.78% (n = 360,000). Q00G26+Q8WTS1. Split G. princeps luciferase complementation, luminescence, 4 h;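 active means inhibition above the mean inhibition across every tested compound plus 3 SD, cut at about 22% in these data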;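 further: 0% = DMSO only wells and the 100% control is not disclosed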
Myeloid diff CP1: myeloid differentiation induction. shares compounds with Myeloid diff MLP. ER-HoxA9 myeloid progenitors, GFP/Mac1 double-positive flow. calls only. actives 2% (n = 2,300). AID 651706;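 active means share of green or green-and-red cells above 9 and 9% in run 1 or 4 and 3% in run 2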
GFP autofluor: flagged as fluorescent in myeloid differentiation counter-screen; fluorescence response, % (concentration not given with the values); ER-HoxA9 myeloid progenitors, no estrogen, GFP autofluorescence flow cytometry; vehicle wells 0%, positive control 100%; shares compounds with Myeloid diff MLP; actives 7.4% (n = 2,300);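 active means over 5% cells positive for green fluorescent reporter, or over 2% positive for both it and APC stain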;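 further: range taken on the double positive population between DMSO and positive control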
* hit, by the source's call; i = inactive; . = no result shown; + = active, no number.

SMILES	DAGLB inhibitor	sPLA2-III inh	Cardio protect	Myeloid diff MLP	Rtt109 HAT inh	ABHD5 PLIN5 PPI	Myeloid diff CP1	GFP autofluor
O=C(/C=C/c1cccc(F)c1)NCc1ccc2c(c1)OCO2	-7	-2	0	i	-3	-5	.	.
CC(=O)Nc1cccc(C(=O)/C=C/c2ccc(/C=C/C(=O)c3cccc(NC(C)=O)c3)cc2)c1	.	-5	.	.	.	.	.	.
CCCCn1c(-c2ccoc2C)n[nH]c1=S	-2	13	-3	+	3	-2	i	0
COc1cccc(-c2nn(-c3ccccc3)cc2C(=O)n2nnc3ccccc32)c1	1	-4	-3	i	-7	3	.	.
Cc1ccc2nc(NC(=O)CSCC(=O)OCC(=O)c3ccccc3)sc2c1	0	-11	-5	+	3	-2	i	0
O=C(Nc1cccc2ncccc12)c1ccc([N+](=O)[O-])o1	1	2	-13	+	9	-4	i	0
O=C(Nc1cc(Br)ccc1O)c1cc(-c2ccccc2)on1	-7	0	-2	i	-2	12	.	.
O=C(NCc1cccnc1)NC1(C(F)(F)F)Oc2ccccc2O1	3	-3	30	+	7	3	i	0
C#CC[N+](CC)(CC)CC#Cc1cccc(Cl)c1	0	2	-2	+	1	0	i	1
CN(C(=O)COC(=O)c1nc(-c2ccccc2)n(-c2ccccc2)n1)C1CCS(=O)(=O)C1 (stereo unspecified)	1	1	5	i	5	-2	.	.
CCC(c1nnc(SCC(=O)NC23CC4CC(CC(C4)C2)C3)o1)N(C)C (stereo unspecified)	1	1	-16	+	-6	0	i	0
CC1(C)Cc2c(cnn2-c2ccccc2)C(NC(=O)C2(C(N)=O)CC2)C1 (stereo unspecified)	3	3	1	+	-17	4	i	0
COc1ccc(CN(C)CC(=O)Nc2cccc3ccccc23)cc1F	-5	-10	-7	i	-7	1	.	.
CCCC(C(=O)NCc1ccco1)N(C(=O)CNS(=O)(=O)c1ccc(Cl)cc1)C1CCCC1 (stereo unspecified)	0	-21	-3	i	-4	-1	.	.
NCCOc1ccc(C2CCCCC2)cc1	1	17	0	i	4	8	.	.
CCOc1ccc(N=C2NC(=O)S/C2=C\c2ccc(OC)cc2)cc1	-1	-4	-4	i	6	7	.	.
CCN(CC)C(=O)CN1C(=O)C(=O)c2ccccc21	0	0	-4	i	-2	-11	i	1
CCOC(=O)CN1C(=O)S/C(=C/c2cc(C)n(C)c2C)C1=O	-12	4	-1	i	8	-4	.	.
O=C(Nc1ccc(N2CCOCC2)cc1)C1CC(=O)N(c2ccc(Cl)cc2)C1 (stereo unspecified)	2	3	-3	i	-25	-1	.	.
COc1ccc(C2=NOC(Cn3nc(-c4ccccc4)cc3C(=O)NCc3cccs3)C2)cc1 (stereo unspecified)	-9	-20	3	i	4	-8	i	0
CCOc1cc(C(=S)N2CCOCC2)ccc1OC(=O)/C=C/c1ccc(OC)c(OC)c1	-1	1	0	i	8	8	i	0
O=C(NCCc1ccc(Cl)cc1)C1CCN(C(=O)c2sccc2-n2cccc2)CC1	1	-11	-6	i	10	6	.	.
COc1ccc(-n2nnnc2SCC(=O)Nc2nnc(C)s2)cc1	3	-3	-10	+	10	0	i	1
CCSc1nc2sc3c(c2c(=O)n1-c1ccccc1)CCN(C(C)C)C3	1	2	-3	+	14	4	i	5
CC(C)CN1C(=O)C(=O)N(CC(=O)N2CCN(c3ccccc3)CC2)C1=O	2	4	6	i	3	-9	.	.
SMILES	DAGLB inhibitor	sPLA2-III inh	Cardio protect	Myeloid diff MLP	Rtt109 HAT inh	ABHD5 PLIN5 PPI	Myeloid diff CP1	GFP autofluor
COc1ccc(C(=O)CCC(=O)N2CCN(c3cccc(Cl)c3)CC2)cc1	-2	-2	-14	i	9	7	.	.
Cc1ccc(-c2n[nH]c(=S)c3ccccc23)cc1	-5	10	14	i	.	-4	.	.
CC1=NN(C(C#N)c2ccc(F)cc2)C(C)(C)C1 (stereo unspecified)	4	7	-2	+	-2	0	i	0
CCOc1ccccc1OC(=O)c1ccco1	-6	-3	-4	i	-3	10	i	1
CCOC(=O)C1CCN(c2nc3cc(OC)ccc3cc2C#N)CC1	-6	-14	-2	i	-4	-5	.	.
O=C(Nn1cnc2ccccc2c1=O)c1ccccc1F	2	3	5	i	4	-1	.	.
CN(C)CCCn1c(N)c(C#N)c2nc3ccccc3nc21	.	-6	10	i	i	5	i	0
Clc1ccc(Oc2nc(Oc3ccc(Cl)cc3)nc(N3CCOCC3)n2)cc1	-8	1	-13	+	8	7	i	1
Cc1cc(S(=O)(=O)N(Cc2ccccc2F)C2CC2)ccc1-n1cnnn1	0	-9	-3	i	11	-7	i	0
COc1ccc(C2C(C(=O)c3ccc(C)o3)=C(O)C(=O)N2CC2CCCO2)cc1OC (stereo unspecified)	0	-3	13	i	5	0	.	.
COc1cc2c(=O)n(Cc3ccccc3)c(=O)n(CC(=O)NCCc3ccccc3)c2cc1OC	0	0	1	+	0	1	i	0
Cc1ccc(N(C)S(=O)(=O)c2cccc(C(=O)Nc3ccc(N4CCOCC4)cc3)c2)cc1	1	5	-3	+	-2	0	i	0
Cc1cccc(C)c1-n1c(C)nn(-c2ncc(C(F)(F)F)cc2Cl)c1=O	0	3	0	i	-2	3	i	0
CC(=O)N1CN(C2CCCC2)Cc2c1sc1c2CCCC1	0	-6	5	i	12	-1	i	0
O=C(Nc1ccc2c(c1)OCO2)c1ccc(Br)c(S(=O)(=O)N2CCCC2)c1	-2	-5	-9	+	7	3	i	0
O=C(Cn1[nH]c(=O)c2ccccc2c1=O)OCC(=O)c1ccccc1	2	4	44	i	-4	6	.	.
COc1ccc(NC(=O)CCSc2nc(C)cs2)cc1	-1	8	-8	i	1	4	.	.

High-throughput results from PubChem.
